{"source": "ChEMBL document CHEMBL3988442", "about": "“University of Dundee, Small-Polar-MMV Screening Library” (2021)", "note": "The campaign covered roughly 48,000 compounds. About 13,000 (27%) showed an effect of 50% or more. Some of the results follow."}
{"test_system": "Wolbachia pipientis", "experiment": "Anti-Wolbachia Cell-Based Screen", "format": "functional", "set-up": "scale not given: in the data most compounds retested in dose-response had high values", "settings": "5 µM", "units": {"Percent Effect": "%"}}
{"compound": "COc1ncccc1C(=O)NCC(C)Oc1cccnc1", "note": "(stereo not drawn)", "Percent Effect": -11.32}
{"compound": "O=C1NC2(CCN(Cc3ccccc3Cl)CC2)CC1c1ccccc1", "note": "(stereo not drawn)", "Percent Effect": 14.18}
{"compound": "O=C(Nc1ccc(-n2cccn2)cc1)N1CCOCC(O)C1", "note": "(stereo not drawn)", "Percent Effect": 0.445}
{"compound": "CS(=O)(=O)c1nccn1Cc1ccc(F)cc1Cl", "Percent Effect": -6.222}
{"compound": "CC(NC(=O)Nc1ccc(F)c(F)c1)c1nc[nH]n1", "note": "(stereo not drawn)", "Percent Effect": -17.28}
{"compound": "CCC(NC(=O)NC1CCN(S(C)(=O)=O)CC1)c1cccs1", "note": "(stereo not drawn)", "Percent Effect": 5.409}
{"compound": "CCN1CC2(CCN(CC3COCCO3)CC2)OC1=O", "note": "(stereo not drawn)", "Percent Effect": -23.81}
{"compound": "COc1cc(Cl)cc(C(=O)N2CCC3(CCCNC3)C2)c1", "note": "(stereo not drawn)", "Percent Effect": -2.555}
{"compound": "NC(=O)c1cc(C2CCCN(CCCOc3ccccc3)C2)n[nH]1", "note": "(stereo not drawn)", "Percent Effect": -3.314}
{"compound": "CC(=O)c1cc(C(=O)N2CCC(CC(C)C)C2)c(=O)[nH]c1C", "note": "(stereo not drawn)", "Percent Effect": 6.103}
{"compound": "CCc1cnc(CN(C(C)=O)C2CCN(CCc3ccncc3)C2)o1", "note": "(stereo not drawn)", "Percent Effect": 111.3}
{"compound": "O=C(NCC[S+]([O-])Cc1ccccc1)c1ccc2[nH]c(=O)[nH]c2c1", "note": "(stereo not drawn)", "Percent Effect": 105}
{"compound": "CCOc1ccccc1CCNC(=O)NCC(O)c1ccsc1", "note": "(stereo not drawn)", "Percent Effect": -9.165}
{"compound": "CCOCC(=O)NCC1(NC(C)c2ccccc2)CCOCC1", "note": "(stereo not drawn)", "Percent Effect": -5.882}
{"compound": "O=C(CCc1ccccc1)N1CCC(c2n[nH]c(C3CC3)n2)CC1", "Percent Effect": -4.114}
{"compound": "CCc1ncc2c(n1)CN(Cc1cn3ccsc3n1)CC2", "Percent Effect": 20.43}
{"compound": "Cc1nc[nH]c1CN1CCn2nc(CN3Cc4ccccc4C3)cc2C1", "Percent Effect": 5.533}
{"compound": "O=C1CC(C2CCCCC2)c2c(n(C3CCCC3)[nH]c2=O)N1", "note": "(stereo not drawn)", "Percent Effect": -0.7877}
{"compound": "CCOc1ccc(C(=O)NS(=O)(=O)c2cncc(Br)c2)cc1OC", "Percent Effect": -12.86}
{"compound": "CN(Cc1cccc(F)c1)C(=O)CN1CCCC1CCc1ccccc1", "note": "(stereo not drawn)", "Percent Effect": -6.226}
{"compound": "Cc1cnccc1N1CCN(C(=O)CCCN2CCCCC2)CC1", "Percent Effect": -8.637}
{"compound": "Nc1nccc(C2CCN(CCO)C2)n1", "note": "(stereo not drawn)", "Percent Effect": 113.7}
{"compound": "CCNc1nc(-c2cccnc2)c(-c2ccnc(N3CCOCC3)n2)s1", "Percent Effect": 59.36}
{"compound": "CCN(Cc1ccoc1)C(C(N)=O)c1ccc(C#N)cc1", "note": "(stereo not drawn)", "Percent Effect": 0.4454}
{"compound": "Cc1ccc(CC(=O)NCC(O)c2ccc(Cl)cc2Cl)cn1", "note": "(stereo not drawn)", "Percent Effect": -14.52}
{"compound": "CN(Cc1c(F)cccc1Cl)C(=O)CN(C)C1CCc2ccccc21", "note": "(stereo not drawn)", "Percent Effect": -6.423}
{"compound": "CNC(=O)C(C)(C)N1CCC[C@H]1C(=O)NCCN(C)C.Cl", "Percent Effect": 11.97}
{"compound": "CC(=O)NC1CCCN(C(=O)NCc2cccnc2N(C)C)C1", "note": "(stereo not drawn)", "Percent Effect": 9.234}
{"compound": "CC(C)c1nc(CNc2ccc(CCO)cc2)cs1", "Percent Effect": -6.765}
{"compound": "Cc1cc(C)n(C2CN(C(=O)Cn3c(=O)c(C)nc4ccccc43)C2)n1", "Percent Effect": -1.32}
{"compound": "CO[C@@H]1CO[C@@]2(CCCN(Cc3nc(C)cs3)C2)C1.O=C(O)C(F)(F)F", "Percent Effect": 128.3}
{"compound": "COc1cc(C2(C(=O)NCC(=O)NC3CC3)CC2)ccc1C", "Percent Effect": 9.021}
{"compound": "Cc1[nH]c2ccccc2c1-c1ccnc(NCCN2CCCCC2)n1", "Percent Effect": 107.1}
{"compound": "CC(C)(C)NC(=O)[C@@H]1Cc2ccccc2CN1Cc1cccs1", "Percent Effect": 16.75}
{"compound": "CC(Cn1cnc2cn(C)nc2c1=O)Oc1cccnc1", "note": "(stereo not drawn)", "Percent Effect": -0.8182}
{"compound": "Cc1cccc(C(C)(C)NC(=O)CCS(C)(=O)=O)c1", "Percent Effect": 2.509}
{"compound": "C/C(NC(=O)c1ccccn1)=C1\\C(=O)C[C@@H]2[C@H]1C2(C)C", "Percent Effect": 103}
{"compound": "CSc1ccc(S(=O)(=O)N2CCCCC2CCNC(C)=O)cc1", "note": "(stereo not drawn)", "Percent Effect": -2.003}
{"compound": "c1ccc2oc(CCCN3CCCCC3Cn3cncn3)nc2c1", "note": "(stereo not drawn)", "Percent Effect": 92.19}
{"compound": "O=C(NC1CC(=O)N(C2CC2)C1)c1ccc(Cl)s1", "note": "(stereo not drawn)", "Percent Effect": -7.498}
{"compound": "COc1ncc(-c2ccc(C(N)=O)cc2)c(OC)n1", "Percent Effect": 99.76}
{"compound": "CC(C)(C)OC(=O)NCCC(=O)NCC(O)c1cccc(F)c1", "note": "(stereo not drawn)", "Percent Effect": -4.021}
{"compound": "O=C(NCc1ccncc1)c1nc2c(o1)CN(C(=O)c1cccnc1)C2.O=C(O)C(F)(F)F.O=C(O)C(F)(F)F", "Percent Effect": 0.8995}
{"compound": "CC(C)CC(CCO)CNC(=O)N1CCC1(C)C", "note": "(stereo not drawn)", "Percent Effect": -13.05}
{"compound": "Cc1nc2cc(=O)[nH]n2c(C)c1CC(=O)Nc1ccc2ccccc2n1", "Percent Effect": -9.33}
{"compound": "CCOC(=O)c1cn(CC(O)c2ccccc2OC)nn1", "note": "(stereo not drawn)", "Percent Effect": -11.75}
{"compound": "O=C(NCc1cccnc1N1CCCC(O)C1)c1ccc2[nH]nnc2c1", "note": "(stereo not drawn)", "Percent Effect": 86.94}
{"compound": "CC(C)Oc1cccc(CC(=O)N(CC(N)=O)C2CCCC2)c1", "Percent Effect": -6.842}
{"compound": "Cc1ccn(-c2ccc(C(=O)N3CCCC(n4ccnc4)C3)cc2)n1", "note": "(stereo not drawn)", "Percent Effect": 4.214}
{"compound": "COc1ncccc1C(=O)N1CC(c2nc(-c3cccs3)no2)C1", "Percent Effect": 5.63}
{"compound": "O=C(c1cc(Cl)c2c(c1)OCO2)N1CCN(c2ccccn2)CC1", "Percent Effect": -15.08}
{"compound": "CC(C)(C)N1CC(C(=O)NCc2nc(C3CCCCC3)no2)CC1=O", "note": "(stereo not drawn)", "Percent Effect": -1.29}
{"compound": "Cc1ccc(CN2CCCC3(CCCC(=O)N3C)C2)s1.O=C(O)C(F)(F)F", "note": "(stereo not drawn)", "Percent Effect": 5.855}
